For 4 compounds, outcome and AC50 results are on record in PubChem BioAssay (EPA / NIEHS).

Read-out in assay [1]: Nuclear factor erythroid 2-related factor 2 (Homo sapiens) (UniProt Q16236)
The assay is described as follows: LTEA_HepaRG_NFE2L2: Life Technologies and Expression Analysis (LTEA) Assay for Nuclear factor erythroid 2-related factor 2 (NFE2L2) Transcription Factor using HepaRG (AID 2283527).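 As to outcome: TaqMan qRT-PCR transcript level normalised to ACTB GAPDH and POLR2A housekeeping genes.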 Particulars: mRNA level, 48 h; actives raise or lower the signal. The gist of the method: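 Differentiated human HepaRG cells in serum-free induction medium were exposed for 48 h to eight concentrations (top 100 uM, half-log dilutions, 0.5% DMSO), in duplicate. NFE2L2 mRNA was quantified by TaqMan qRT-PCR, normalized to ACTB, GAPDH and POLR2A, with bidirectional fitting versus DMSO.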

Read-out in assay [2]: succinate dehydrogenase complex iron sulfur subunit B (SDHB), SDHB (gene 6390)
The assay can be described thus: LTEA_HepaRG_SDHB: Life Technologies and Expression Analysis (LTEA) Assay for succinate dehydrogenase complex iron sulfur subunit B (SDHB) using HepaRG (AID 2283528). Particulars: mRNA level, 48 h; actives raise or lower the signal. The gist of the method:
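HepaRG cells (~100,000/well, plated 48 h) exposed in duplicate for 48 h in serum-free induction medium to 8-point half-log series from 100 uM in 0.5% DMSO; mRNA by qRT-PCR normalised to ACTB, GAPDH, POLR2A; bidirectional fit versus DMSO.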

Read-out in assay [3]: Signal transducer and activator of transcription 3 (Homo sapiens) (UniProt P40763)
The assay is described as follows: LTEA_HepaRG_STAT3: Life Technologies and Expression Analysis (LTEA) Assay for Signal transducer and activator of transcription (STAT3) using HepaRG (AID 2283529). Particulars: mRNA level, 48 h; actives raise or lower the signal. The method in brief: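 Differentiated human HepaRG cells in serum-free induction medium were exposed in duplicate for 48 h to eight half-log concentrations up to 100 uM in 0.5% DMSO. STAT3 mRNA was quantified by TaqMan qRT-PCR, normalized to ACTB, GAPDH and POLR2A, and fitted bidirectionally against DMSO.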

Read-out in assay [4]: solute carrier (SLCO1B1), SLCO1B1 (gene 10599)
The assay is described as follows: LTEA_HepaRG_SLCO1B1: Life Technologies and Expression Analysis (LTEA) Assay for solute carrier (SLCO1B1) using HepaRG (AID 2283530). Particulars: mRNA level, 48 h; actives raise or lower the signal. The gist of the method: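 Gain or loss of SLCO1B1 mRNA is fitted against the 0.5% DMSO vehicle in human HepaRG liver cells treated 48 h at up to 100 uM in half-log steps. Expression comes from qRT-PCR normalized to endogenous controls.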

Read-out in assay [5]: Transforming Growth Factor (TGFA), TGFA (gene 7039)
The assay can be described thus: LTEA_HepaRG_TGFA: Life Technologies and Expression Analysis (LTEA) Assay for Transforming Growth Factor (TGFA) using HepaRG (AID 2283532). Particulars: mRNA level, 48 h; actives raise or lower the signal. The gist of the method:
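Differentiated human HepaRG cells, plated 48 h then switched to serum-free induction medium, were exposed in duplicate for 48 h to 8-point half-log series from 100 uM in 0.5% DMSO. TGFA mRNA measured by qRT-PCR, normalized to ACTB/GAPDH/POLR2A, bidirectional fit versus DMSO.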

Read-out in assay [6]: Transforming Growth Factor (TGFB1), TGFB1 (gene 7040)
The assay is described as follows: LTEA_HepaRG_TGFB1: Life Technologies and Expression Analysis (LTEA) Assay for Transforming Growth Factor (TGFB1) Transporter using HepaRG (AID 2283533). Particulars: mRNA level, 48 h; actives raise or lower the signal. The gist of the method:
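Expression change of TGFB1 in human HepaRG cells is measured after a 48 h chemical exposure, up to 100 uM in 0.5% DMSO vehicle. Curves are fitted in both directions relative to the DMSO baseline.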

Read-out in a further assay: TIMP1, TIMP1 (gene 7076)
The assay can be described thus: LTEA_HepaRG_TIMP1: Life Technologies and Expression Analysis (LTEA) Assay for TIMP1 using HepaRG (AID 2283534). Particulars: mRNA level, 48 h; actives raise or lower the signal. The method in brief: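 We dosed human liver HepaRG cultures for 48 hours with up to 100 uM test chemical and measured TIMP1 expression by qRT-PCR. Activity in either direction is fitted relative to the 0.5% DMSO vehicle.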

Read-out in assay [7]: Tumor necrosis factor receptor 1 (TNFRSF1A), TNFRSF1A (gene 7132)
The assay is described as follows: LTEA_HepaRG_TNFRSF1A: Life Technologies and Expression Analysis (LTEA) Assay for Tumor necrosis factor receptor 1 (TNFRSF1A) using HepaRG (AID 2283535). Particulars: mRNA level, 48 h; actives raise or lower the signal. The method in brief: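 Expression of TNFRSF1A in human HepaRG liver cells was measured by qRT-PCR 48 h after chemical dosing (maximum 100 uM). Bidirectional curve fitting used 0.5% DMSO as baseline.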

Read-out in assay [8]: Thyroid Hormone Responsive (THRSP), THRSP (gene 7069)
The assay is described as follows: LTEA_HepaRG_THRSP: Life Technologies and Expression Analysis (LTEA) Assay for Thyroid Hormone Responsive (THRSP) using HepaRG (AID 2283536). Particulars: mRNA level, 48 h; actives raise or lower the signal. The method in brief: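 Differentiated human HepaRG cells were exposed in duplicate for 48 h in serum-free induction medium to eight concentrations (top 100 uM, half-log steps, 0.5% DMSO). Expression was quantified by TaqMan qRT-PCR, normalized to ACTB, GAPDH and POLR2A, with bidirectional fitting against DMSO.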

Read-out in assay [9]: UDP glucuronosyltransferase (UGT1A1), UGT1A1 (gene 54658)
The assay is described as follows: LTEA_HepaRG_UGT1A1: Life Technologies and Expression Analysis (LTEA) Assay for UDP glucuronosyltransferase (UGT1A1) using HepaRG (AID 2283538). Particulars: mRNA level, 48 h; actives raise or lower the signal. The gist of the method:
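HepaRG cells, 0.5% DMSO vehicle, 48 h exposure in serum-free induction medium to 8-point half-log series topping at 100 uM, in duplicate. UGT1A1 mRNA by Fluidigm qRT-PCR, normalized to ACTB/GAPDH/POLR2A; bidirectional fit versus DMSO.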

Read-out in assay [10]: UDP glucuronosyltransferase (UGT1A6), UGT1A6 (gene 54578)
The assay is described as follows: LTEA_HepaRG_UGT1A6: Life Technologies and Expression Analysis (LTEA) Assay for UDP glucuronosyltransferase (UGT1A6) using HepaRG (AID 2283539). Particulars: mRNA level, 48 h; actives raise or lower the signal. The gist of the method:
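Endpoint is UGT1A6 transcript induction or loss in a human liver cell line, quantified by TaqMan qRT-PCR 48 h after dosing. Concentrations ran from 100 uM downward in half-log steps in 0.5% DMSO; activity was fitted in both directions versus vehicle.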

Read-out in assay [11]: X-box binding protein 1 (XBP1), XBP1 (gene 7494)
The assay can be described thus: LTEA_HepaRG_XBP1: Life Technologies and Expression Analysis (LTEA) Assay for X-box binding protein 1 (XBP1) using HepaRG (AID 2283540). Particulars: mRNA level, 48 h; actives raise or lower the signal. The gist of the method:
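Human HepaRG monolayers receive test chemical for 48 h across an eight-point half-log series starting at 100 uM. XBP1 mRNA gain or loss is scored against DMSO by qRT-PCR.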

A short description of assay [12]: LTEA_HepaRG_LDH_cytotoxicity: Cytotoxicity Assessment in the Life Technologies and Expression Analysis (LTEA) Assay (AID 2283563; active = hit-call score of the fitted dose curve at least 0.9, where 1 is the maximum;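 as to AC50: LDH activity released into spent culture medium as a marker of cell death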). The method in brief:
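Human HepaRG hepatic cells are treated with test chemicals for 48 h at up to 100 uM in 0.5% DMSO. Cytotoxicity is scored from medium LDH against the vehicle control.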

Assay [13] is described as follows: ATG_XTT_Cytotoxicity: Cytotoxicity Assessment in the Attagene TRANS-FACTORIAL HepG2 Assay (AID 2283584; active = hit-call score of the fitted dose curve at least 0.9, where 1 is the maximum;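 as to AC50: XTT signal for cell number as viability in transfected HepG2 cells; cells exposed to compound for 24 h before reading; active means loss of viability signal versus DMSO baseline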). The method in brief:
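Transfect HepG2 with GAL4-UAS reporter units, dose compound, incubate 24 h, then measure viable cell number by XTT. Fit concentration response against DMSO baseline.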

Read-out in assay [14]: sulfotransferase 2A1 (SULT2A1), SULT2A1 (gene 6822)
The assay is described as follows: LTEA_HepaRG_SULT2A1: Life Technologies and Expression Analysis (LTEA) Assay for sulfotransferase 2A1 (SULT2A1) using HepaRG (AID 2283531). Particulars: mRNA level, 48 h; actives raise or lower the signal. The method in brief:
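Cells were plated and cultured 48 h, switched to serum-free induction medium, then dosed in duplicate for 48 h (8 concentrations, max 100 uM). RNA was isolated and SULT2A1 expression measured by qRT-PCR; gain or loss of signal fitted relative to DMSO.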

Read-out in assay [15]: Cellular tumor antigen p53 (Homo sapiens) (UniProt P04637)
The assay is described as follows: LTEA_HepaRG_TP53: Life Technologies and Expression Analysis (LTEA) Assay for Tumor Protein P53 (TP53) using HepaRG (AID 2283537). Particulars: mRNA level, 48 h; actives raise or lower the signal. The method in brief: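 Differentiated HepaRG cells in serum-free induction medium exposed 48 h in duplicate to 8 half-log concentrations, top 100 uM, 0.5% DMSO. TP53 mRNA by TaqMan qRT-PCR (Fluidigm), normalized to ACTB, GAPDH, POLR2A; fitted bidirectionally versus DMSO.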

Assay [16] addresses Cellular tumor antigen p53 (Homo sapiens) (UniProt P04637). The assay can be described thus: TOX21_p53_BLA_p2_ratio: Tox21 HCT-116 p53 Agonism Beta-lactamase Assay, Ratio, Phase 2 (AID 2283592; active = hit-call score of the fitted dose curve at least 0.9, where 1 is the maximum). The method in brief: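 An inducible beta-lactamase reporter in HCT116 cells signals p53 pathway activation. After 16 h chemical exposure at 37C, cells load CCF4-AM substrate for 2 h at room temperature; activity is the cleaved/uncleaved emission ratio relative to DMSO.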

Assay [17] can be described thus: TOX21_p53_BLA_p2_viability: Viability Assessment in the Tox21 HCT-116 p53 Agonism Beta-lactamase Assay, Phase 2 (AID 2283591; active = hit-call score of the fitted dose curve at least 0.9, where 1 is the maximum;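 also: compound exposure lasted 16 h at 37 °C; actives lower the ATP signal meaning cytotoxicity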). The gist of the method: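 HCT-116 p53-bla cells (4000/well) rested 5 h at 37C, then received compounds in DMSO (217-fold dilution) for 16 h at 37C, 5% CO2. After the CCF4 read, CellTiter-Glo was added; ATP luminescence was read after 30 min at room temperature.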

Assay [18] is described as follows: TOX21_p53_BLA_p3_viability: Viability Assessment in the Tox21 HCT-116 p53 Agonism Beta-lactamase Assay, Phase 3 (AID 2283593; active = hit-call score of the fitted dose curve at least 0.9, where 1 is the maximum;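 also: cells exposed to compound for 16 h before reading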). The gist of the method:
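HCT-116 cells (4000/well) rested 5 h at 37C, then got DMSO compounds by pin tool (217-fold dilution) for 16 h at 37C, 5% CO2. After the bla read, CellTiter-Glo was added and luminescence read at 30 min, room temperature.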

Assay [19] deals with Cellular tumor antigen p53 (Homo sapiens) (UniProt P04637). The assay is described as follows: TOX21_p53_BLA_p3_ratio: Tox21 HCT-116 p53 Agonism Beta-lactamase Assay, Ratio, Phase 3 (AID 2283596; active = hit-call score of the fitted dose curve at least 0.9, where 1 is the maximum). The method in brief: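 HCT116 p53-bla cells (4000/well) given compound in DMSO (217-fold dilution) after 5 h, incubated 16 h at 37C. CCF4-AM substrate 2 h at room temperature; 460/530 nm emission ratio, gain fitted against DMSO.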
Chain of Cellular tumor antigen p53 (Homo sapiens) (P04637 whole entry, looked up): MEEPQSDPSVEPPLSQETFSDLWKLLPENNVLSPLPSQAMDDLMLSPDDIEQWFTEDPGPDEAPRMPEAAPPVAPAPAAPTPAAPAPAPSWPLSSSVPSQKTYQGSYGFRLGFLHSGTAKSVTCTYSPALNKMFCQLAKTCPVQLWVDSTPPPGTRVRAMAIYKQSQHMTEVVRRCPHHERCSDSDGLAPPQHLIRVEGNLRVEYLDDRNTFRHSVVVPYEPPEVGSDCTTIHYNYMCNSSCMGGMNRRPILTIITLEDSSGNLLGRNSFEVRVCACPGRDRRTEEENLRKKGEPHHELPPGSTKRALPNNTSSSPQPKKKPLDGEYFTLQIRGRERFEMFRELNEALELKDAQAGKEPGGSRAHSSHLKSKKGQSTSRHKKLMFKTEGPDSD

Each structure is given as a SMILES string. Results filed as inconclusive are left out. Active and inactive are the calls of the source. The calls were made as follows, unless noted: active = hit-call score of the fitted dose curve at least 0.9, where 1 is the maximum; inactive = score below 0.9.

Chain of Nuclear factor erythroid 2-related factor 2 (Homo sapiens) (Q16236 whole entry, looked up): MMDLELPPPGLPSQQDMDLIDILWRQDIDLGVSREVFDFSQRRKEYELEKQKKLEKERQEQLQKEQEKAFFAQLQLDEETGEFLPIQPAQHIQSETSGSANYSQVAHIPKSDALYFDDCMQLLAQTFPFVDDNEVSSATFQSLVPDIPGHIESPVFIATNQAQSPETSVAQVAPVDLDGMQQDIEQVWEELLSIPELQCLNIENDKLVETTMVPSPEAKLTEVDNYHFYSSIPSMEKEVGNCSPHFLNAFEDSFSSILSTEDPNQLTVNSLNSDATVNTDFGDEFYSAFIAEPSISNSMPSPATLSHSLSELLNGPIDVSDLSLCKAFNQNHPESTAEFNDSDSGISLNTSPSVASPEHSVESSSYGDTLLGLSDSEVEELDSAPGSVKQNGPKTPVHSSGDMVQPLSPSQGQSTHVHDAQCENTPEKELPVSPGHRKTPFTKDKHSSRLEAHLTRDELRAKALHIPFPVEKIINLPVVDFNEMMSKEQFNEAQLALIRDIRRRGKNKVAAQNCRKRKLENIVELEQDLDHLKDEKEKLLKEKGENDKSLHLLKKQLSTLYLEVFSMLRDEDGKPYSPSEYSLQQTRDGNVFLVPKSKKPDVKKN
Chain of Signal transducer and activator of transcription 3 (Homo sapiens) (P40763 whole entry, looked up): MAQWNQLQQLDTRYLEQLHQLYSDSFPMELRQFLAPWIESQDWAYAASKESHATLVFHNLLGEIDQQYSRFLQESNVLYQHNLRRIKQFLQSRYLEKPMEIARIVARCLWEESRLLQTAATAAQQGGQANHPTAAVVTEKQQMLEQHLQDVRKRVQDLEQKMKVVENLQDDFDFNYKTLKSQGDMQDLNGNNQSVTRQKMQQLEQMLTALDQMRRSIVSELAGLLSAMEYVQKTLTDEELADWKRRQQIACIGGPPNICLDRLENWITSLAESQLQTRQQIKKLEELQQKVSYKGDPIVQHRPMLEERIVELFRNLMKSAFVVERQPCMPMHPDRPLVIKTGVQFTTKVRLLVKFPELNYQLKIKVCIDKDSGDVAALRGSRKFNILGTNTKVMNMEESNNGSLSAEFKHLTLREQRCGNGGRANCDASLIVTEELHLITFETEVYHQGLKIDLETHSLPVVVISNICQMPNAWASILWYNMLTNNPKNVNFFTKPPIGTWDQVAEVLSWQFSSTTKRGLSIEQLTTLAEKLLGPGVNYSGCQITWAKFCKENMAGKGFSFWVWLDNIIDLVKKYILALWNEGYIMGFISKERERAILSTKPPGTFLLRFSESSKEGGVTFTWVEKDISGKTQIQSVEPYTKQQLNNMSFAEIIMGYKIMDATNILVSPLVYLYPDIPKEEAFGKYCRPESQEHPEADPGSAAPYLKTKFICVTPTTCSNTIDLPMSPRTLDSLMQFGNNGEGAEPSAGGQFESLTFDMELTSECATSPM

`NC=O`: the outcome in assay [1], in assay [2], in [3], in [4], in assay [5] and in [6] was inactive. The outcome with TIMP1, TIMP1 (gene 7076) was “inactive”; in [7] it was “inactive”; in [8], “inactive”; in assay [9] it was “inactive”; in [10], “inactive”; in assay [11] it was “inactive”. The compound was called inactive in assay [12] and in [13].

With `CCN(CC)CCOc1ccc(C(=C(Cl)c2ccccc2)c2ccccc2)cc1`, the AC50 in assay [1] is 77.7 µM (active); in assay [2], 78.1 µM (active); in assay [3], 78.6 µM (active); in [4] it was 13.3 µM (active); in assay [14], 79.3 µM (active); in assay [5] it was 42 µM (active). In addition, the AC50 in assay [6] is 42 µM (active); in [9], 80.1 µM (active); in assay [10], 56.6 µM (active); in [12], 62.5 µM (active); in assay [13] it was 28 µM (active) [middle of 5 runs]. Besides, the outcome was “inactive” in the assay with TIMP1, TIMP1 (gene 7076); “inactive” in assay [7]; “inactive” in assay [11].

`CCCCCCC(CCCCCCCCCCC(=O)OCC(COC(C)=O)OC(C)=O)OC(C)=O` (stereo not drawn): the compound was called inactive in assay [1], in assay [2], in assay [3], in assay [4], in assay [14] and in assay [5]. In addition, the outcome is “inactive” in assay [6]; “inactive” with TIMP1, TIMP1 (gene 7076); “inactive” in [7]; “inactive” in assay [8]; “inactive” in assay [15]; “inactive” in assay [9]. Further, the compound was called inactive in assay [10], in [11], in assay [12], in assay [13] and in assay [16].

For the compound `C=CCc1ccc(OC)c(OC)c1`, the outcome in [1] was “inactive”; in [2], “inactive”; in [3], “inactive”; in assay [14] it was “inactive”; in assay [6], “inactive”; with TIMP1, TIMP1 (gene 7076), “inactive”. In addition, the compound was called inactive in [7], in [15], in assay [9], in assay [10], in assay [11] and in [12]. Further, the outcome in assay [17], in [16], in assay [18] and in assay [19] was inactive. Besides, the values for the AC50 in assay [4] and in assay [5] were 0.315 µM (active) and 9.92 µM (active), respectively.

As a reminder, the AC50 is the concentration at which the activity in the assay is half-maximal.
